# Measured values reported in paper PMC7862700, “An all-to-all approach to the identification of sequence-specific readers for epigenetic DNA modifications on cytosine”.
# Key:
# Assay in all cases: DAPPL (digital affinity profiling via proximity ligation, sequencing); 10 mM Tris-HCl pH 7.5, 50 mM NaCl, 1 mM DTT, 4% glycerol, room temperature, 30 min; GST-TFs on glutathione beads, 16-mer random dsDNA library, 0.1% formaldehyde crosslink after washing; high values mean tight binding
# Conditions in all cases: protein: recombinant; tags: N-terminal GST; dsDNA, one strand shown
# ELK1 = molecular target: T1, ELK1 (Homo sapiens, UniProt P19419 1-428)
# T1 sequence: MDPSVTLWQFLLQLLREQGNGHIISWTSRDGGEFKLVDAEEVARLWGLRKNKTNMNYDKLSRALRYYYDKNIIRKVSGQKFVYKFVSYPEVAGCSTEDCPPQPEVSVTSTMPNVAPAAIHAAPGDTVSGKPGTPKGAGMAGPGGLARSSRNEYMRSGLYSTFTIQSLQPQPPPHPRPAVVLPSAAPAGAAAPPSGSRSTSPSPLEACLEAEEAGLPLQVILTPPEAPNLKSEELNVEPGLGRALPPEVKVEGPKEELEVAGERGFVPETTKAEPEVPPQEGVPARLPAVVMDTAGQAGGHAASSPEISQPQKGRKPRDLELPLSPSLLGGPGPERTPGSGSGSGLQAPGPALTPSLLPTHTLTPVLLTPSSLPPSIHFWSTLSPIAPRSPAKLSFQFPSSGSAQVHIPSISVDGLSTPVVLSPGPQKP
# In short: (§1)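 A tag-only sample was pooled with DNA-barcoded human transcription factors that had been expressed in yeast as GST fusions and captured on glutathione beads. The pools were incubated for 30 min at room temperature with 200 nmole of a random double-stranded 16-mer DNA library in Tris/NaCl/DTT/glycerol buffer, then washed, crosslinked with 0.1% formaldehyde, proximity-ligated (BsaI/T4 ligase, 1 h, 37 °C), PCR-amplified and sequenced on an Illumina NextSeq500. Binding signal is each hexamer's read frequency for a factor divided by its frequency for the tag-only sample.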
# GABPA = molecular target: T2, GABPA (Homo sapiens, UniProt Q06546 1-454)
# T2 sequence: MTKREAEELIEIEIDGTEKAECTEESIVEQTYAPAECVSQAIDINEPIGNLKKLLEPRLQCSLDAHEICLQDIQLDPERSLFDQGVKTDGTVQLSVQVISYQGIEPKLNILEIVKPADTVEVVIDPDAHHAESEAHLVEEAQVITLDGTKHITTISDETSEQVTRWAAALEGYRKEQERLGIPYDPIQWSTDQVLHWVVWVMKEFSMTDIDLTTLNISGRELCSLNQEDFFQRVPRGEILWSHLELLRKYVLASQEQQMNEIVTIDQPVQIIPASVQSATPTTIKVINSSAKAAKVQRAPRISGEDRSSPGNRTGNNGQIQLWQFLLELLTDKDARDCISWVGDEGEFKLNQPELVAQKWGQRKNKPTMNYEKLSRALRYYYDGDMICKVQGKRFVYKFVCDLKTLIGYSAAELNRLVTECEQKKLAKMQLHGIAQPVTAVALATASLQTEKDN
# In short: as §1
# ERG = molecular target: T3, ERG (Homo sapiens, UniProt P11308 1-479)
# T3 sequence: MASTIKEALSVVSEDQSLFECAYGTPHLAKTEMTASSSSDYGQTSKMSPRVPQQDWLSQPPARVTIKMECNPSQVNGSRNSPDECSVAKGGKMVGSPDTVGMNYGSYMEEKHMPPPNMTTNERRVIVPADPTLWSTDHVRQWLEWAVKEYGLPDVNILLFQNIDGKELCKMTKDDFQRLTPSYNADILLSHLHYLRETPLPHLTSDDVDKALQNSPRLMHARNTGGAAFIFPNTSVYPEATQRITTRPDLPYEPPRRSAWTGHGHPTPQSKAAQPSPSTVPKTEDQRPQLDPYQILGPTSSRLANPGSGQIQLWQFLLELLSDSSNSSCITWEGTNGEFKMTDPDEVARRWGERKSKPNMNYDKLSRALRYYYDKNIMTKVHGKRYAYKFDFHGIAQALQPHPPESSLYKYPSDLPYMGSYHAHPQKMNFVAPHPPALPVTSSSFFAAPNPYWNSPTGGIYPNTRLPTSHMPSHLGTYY
# In short: as §1
# ELF1 = ELF1 (Homo sapiens, UniProt P32519 1-619)
# In short: as §1
# EHF = molecular target: T4, EHF (Homo sapiens, UniProt Q9NZC4 1-300)
# T4 sequence: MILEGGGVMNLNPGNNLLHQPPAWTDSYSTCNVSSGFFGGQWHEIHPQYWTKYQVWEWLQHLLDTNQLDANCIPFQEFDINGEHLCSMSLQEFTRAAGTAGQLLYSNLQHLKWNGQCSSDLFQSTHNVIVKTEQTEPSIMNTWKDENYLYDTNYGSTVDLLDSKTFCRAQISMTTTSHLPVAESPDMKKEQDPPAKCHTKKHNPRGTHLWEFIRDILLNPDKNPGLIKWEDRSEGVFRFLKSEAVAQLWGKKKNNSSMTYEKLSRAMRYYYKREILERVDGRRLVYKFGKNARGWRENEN
# In short: as §1
# FEV = molecular target: T5, FEV (Homo sapiens, UniProt Q99581 1-238)
# T5 sequence: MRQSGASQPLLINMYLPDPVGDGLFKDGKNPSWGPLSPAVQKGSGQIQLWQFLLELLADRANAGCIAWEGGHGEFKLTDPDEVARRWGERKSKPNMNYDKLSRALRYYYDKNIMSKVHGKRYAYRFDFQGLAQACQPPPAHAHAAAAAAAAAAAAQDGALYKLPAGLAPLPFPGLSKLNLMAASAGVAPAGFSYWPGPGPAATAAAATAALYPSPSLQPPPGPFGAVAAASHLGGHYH
# In short: as §1
# ETV5 = ETV5 (Homo sapiens, UniProt P41161 1-510)
# In short: as §1
# ELF4 = ELF4 (Homo sapiens, UniProt Q99607 1-663)
# In short: as §1
# ETV2 = molecular target: T6, ETV2 (Homo sapiens, UniProt O00321 1-342)
# T6 sequence: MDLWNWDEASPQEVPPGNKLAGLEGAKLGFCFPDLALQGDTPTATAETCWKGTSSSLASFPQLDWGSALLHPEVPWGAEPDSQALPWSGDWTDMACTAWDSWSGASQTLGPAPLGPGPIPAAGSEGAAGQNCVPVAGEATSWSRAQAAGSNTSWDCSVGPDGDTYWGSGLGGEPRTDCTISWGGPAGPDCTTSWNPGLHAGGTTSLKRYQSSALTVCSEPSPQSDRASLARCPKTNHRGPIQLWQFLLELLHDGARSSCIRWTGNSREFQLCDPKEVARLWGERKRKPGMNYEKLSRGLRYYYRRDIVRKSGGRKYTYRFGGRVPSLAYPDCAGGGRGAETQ
# In short: as §1
# ELF3 = molecular target: T7, ELF3 (Homo sapiens, UniProt P78545 1-371)
# T7 sequence: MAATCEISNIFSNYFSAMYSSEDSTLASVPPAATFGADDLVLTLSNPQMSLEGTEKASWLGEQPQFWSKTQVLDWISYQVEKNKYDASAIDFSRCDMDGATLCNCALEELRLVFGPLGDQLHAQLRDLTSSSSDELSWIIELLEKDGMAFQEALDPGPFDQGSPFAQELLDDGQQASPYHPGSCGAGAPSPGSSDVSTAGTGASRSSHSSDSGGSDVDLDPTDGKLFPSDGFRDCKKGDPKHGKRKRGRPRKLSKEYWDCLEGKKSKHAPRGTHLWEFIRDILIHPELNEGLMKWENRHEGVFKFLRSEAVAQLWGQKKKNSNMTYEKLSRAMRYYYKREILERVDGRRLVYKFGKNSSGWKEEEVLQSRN
# In short: as §1
# ETV1 = ETV1 (Homo sapiens, UniProt P50549 1-477)
# In short: as §1
# ERF = molecular target: T8, ERF (Homo sapiens, UniProt P50548 1-548)
# T8 sequence: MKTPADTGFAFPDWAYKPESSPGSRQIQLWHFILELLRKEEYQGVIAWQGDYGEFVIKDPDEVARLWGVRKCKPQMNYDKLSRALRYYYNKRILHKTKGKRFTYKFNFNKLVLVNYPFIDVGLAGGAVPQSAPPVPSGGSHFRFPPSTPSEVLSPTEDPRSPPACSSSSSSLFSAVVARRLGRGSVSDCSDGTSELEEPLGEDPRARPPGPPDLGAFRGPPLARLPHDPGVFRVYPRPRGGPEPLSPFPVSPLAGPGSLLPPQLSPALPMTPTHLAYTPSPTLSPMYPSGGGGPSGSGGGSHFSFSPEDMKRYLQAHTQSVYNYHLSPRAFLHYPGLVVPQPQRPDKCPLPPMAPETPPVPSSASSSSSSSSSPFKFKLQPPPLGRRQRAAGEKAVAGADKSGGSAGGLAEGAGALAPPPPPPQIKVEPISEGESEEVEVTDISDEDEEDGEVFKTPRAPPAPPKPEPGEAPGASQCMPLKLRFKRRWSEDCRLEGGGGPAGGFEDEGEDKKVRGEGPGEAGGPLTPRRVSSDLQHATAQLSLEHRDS
# In short: as §1
# ETV3L = molecular target: T9, ETV3L (Homo sapiens, UniProt Q6ZN32 1-361)
# T9 sequence: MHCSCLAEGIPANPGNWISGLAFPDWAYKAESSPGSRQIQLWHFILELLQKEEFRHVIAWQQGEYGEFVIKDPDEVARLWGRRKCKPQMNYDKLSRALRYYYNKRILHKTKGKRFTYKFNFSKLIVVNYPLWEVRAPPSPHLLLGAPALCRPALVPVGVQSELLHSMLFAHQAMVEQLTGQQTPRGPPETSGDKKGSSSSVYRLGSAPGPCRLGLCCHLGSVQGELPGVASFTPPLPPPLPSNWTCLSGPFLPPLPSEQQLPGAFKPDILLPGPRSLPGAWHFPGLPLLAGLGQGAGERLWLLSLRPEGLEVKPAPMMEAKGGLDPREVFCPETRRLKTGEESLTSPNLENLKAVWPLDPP
# In short: as §1
# ETS2 = molecular target: T10, ETS2 (Homo sapiens, UniProt P15036 1-469)
# T10 sequence: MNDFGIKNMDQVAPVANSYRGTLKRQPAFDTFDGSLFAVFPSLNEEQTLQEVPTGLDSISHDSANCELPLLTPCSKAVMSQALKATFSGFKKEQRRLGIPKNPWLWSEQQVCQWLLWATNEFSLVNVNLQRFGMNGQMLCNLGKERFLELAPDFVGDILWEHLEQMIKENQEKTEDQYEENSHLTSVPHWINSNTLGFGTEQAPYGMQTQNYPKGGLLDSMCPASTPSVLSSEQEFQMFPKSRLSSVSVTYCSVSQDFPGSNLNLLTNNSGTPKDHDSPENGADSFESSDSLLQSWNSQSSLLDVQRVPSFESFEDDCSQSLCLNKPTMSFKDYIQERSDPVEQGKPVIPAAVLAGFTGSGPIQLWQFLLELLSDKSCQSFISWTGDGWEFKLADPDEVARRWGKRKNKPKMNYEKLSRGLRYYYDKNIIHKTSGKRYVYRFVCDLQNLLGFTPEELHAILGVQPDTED
# In short: as §1
# SPDEF = molecular target: T11, SPDEF (Homo sapiens, UniProt O95238 1-335)
# T11 sequence: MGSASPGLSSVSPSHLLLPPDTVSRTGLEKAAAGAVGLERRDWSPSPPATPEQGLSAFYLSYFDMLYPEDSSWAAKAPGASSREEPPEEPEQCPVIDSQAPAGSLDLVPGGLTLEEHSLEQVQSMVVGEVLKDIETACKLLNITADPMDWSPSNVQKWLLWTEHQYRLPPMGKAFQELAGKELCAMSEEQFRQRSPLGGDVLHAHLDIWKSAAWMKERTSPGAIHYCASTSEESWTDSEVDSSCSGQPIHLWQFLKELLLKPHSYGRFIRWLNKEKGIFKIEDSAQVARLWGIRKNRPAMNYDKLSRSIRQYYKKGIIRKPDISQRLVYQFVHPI
# In short: as §1
# ETV7 = molecular target: T12, ETV7 (Homo sapiens, UniProt Q9Y603 1-341)
# T12 sequence: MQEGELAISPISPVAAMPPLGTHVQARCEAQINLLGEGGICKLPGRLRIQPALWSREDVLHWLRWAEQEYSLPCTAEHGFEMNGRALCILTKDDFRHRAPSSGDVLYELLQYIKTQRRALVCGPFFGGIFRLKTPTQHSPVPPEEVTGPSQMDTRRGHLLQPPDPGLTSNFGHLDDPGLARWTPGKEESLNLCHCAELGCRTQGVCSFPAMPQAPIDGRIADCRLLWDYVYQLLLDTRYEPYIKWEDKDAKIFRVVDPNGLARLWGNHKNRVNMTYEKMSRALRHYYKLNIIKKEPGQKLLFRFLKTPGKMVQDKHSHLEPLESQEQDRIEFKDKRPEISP
# In short: as §1
# ETV3 = molecular target: T13, ETV3 (Homo sapiens, UniProt P41162-2 1-143)
# T13 sequence: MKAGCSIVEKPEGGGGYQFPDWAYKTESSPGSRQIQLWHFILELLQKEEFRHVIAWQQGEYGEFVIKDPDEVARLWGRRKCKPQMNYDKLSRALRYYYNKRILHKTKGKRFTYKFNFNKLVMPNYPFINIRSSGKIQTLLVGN
# In short: as §1
# ETV6 = ETV6 (Homo sapiens, UniProt P41212 1-452)
# In short: as §1
# Chain of ETV6 (P41212 whole entry): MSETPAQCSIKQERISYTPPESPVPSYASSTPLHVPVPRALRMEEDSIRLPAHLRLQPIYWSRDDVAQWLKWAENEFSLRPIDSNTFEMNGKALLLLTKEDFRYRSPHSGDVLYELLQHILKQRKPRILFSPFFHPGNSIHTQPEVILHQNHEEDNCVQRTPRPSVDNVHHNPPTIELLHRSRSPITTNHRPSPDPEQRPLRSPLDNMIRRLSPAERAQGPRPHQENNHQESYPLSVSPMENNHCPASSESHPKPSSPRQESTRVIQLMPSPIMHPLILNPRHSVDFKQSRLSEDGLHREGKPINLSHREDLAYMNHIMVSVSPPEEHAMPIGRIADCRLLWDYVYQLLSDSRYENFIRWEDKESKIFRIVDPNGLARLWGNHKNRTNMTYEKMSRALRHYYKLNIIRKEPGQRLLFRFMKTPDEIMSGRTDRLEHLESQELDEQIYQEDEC
# Chain of ELF4 (Q99607 whole entry): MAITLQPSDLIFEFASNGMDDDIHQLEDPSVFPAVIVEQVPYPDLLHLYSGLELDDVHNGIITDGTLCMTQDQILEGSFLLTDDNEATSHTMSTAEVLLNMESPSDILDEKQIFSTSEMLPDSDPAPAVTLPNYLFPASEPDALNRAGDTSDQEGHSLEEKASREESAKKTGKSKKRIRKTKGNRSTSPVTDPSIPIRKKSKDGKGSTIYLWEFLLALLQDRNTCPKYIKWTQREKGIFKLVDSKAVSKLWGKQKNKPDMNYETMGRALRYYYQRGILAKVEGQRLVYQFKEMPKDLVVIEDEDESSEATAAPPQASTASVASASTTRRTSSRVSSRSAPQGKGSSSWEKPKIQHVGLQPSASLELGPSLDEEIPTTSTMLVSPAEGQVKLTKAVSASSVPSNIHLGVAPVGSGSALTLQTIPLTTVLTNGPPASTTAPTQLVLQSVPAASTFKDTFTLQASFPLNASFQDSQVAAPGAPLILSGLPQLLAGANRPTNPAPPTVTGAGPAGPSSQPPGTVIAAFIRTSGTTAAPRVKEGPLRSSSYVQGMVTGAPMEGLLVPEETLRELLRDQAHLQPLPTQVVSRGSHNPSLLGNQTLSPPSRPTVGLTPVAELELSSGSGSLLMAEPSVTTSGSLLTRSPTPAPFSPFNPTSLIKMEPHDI
# Chain of ETV1 (P50549 whole entry): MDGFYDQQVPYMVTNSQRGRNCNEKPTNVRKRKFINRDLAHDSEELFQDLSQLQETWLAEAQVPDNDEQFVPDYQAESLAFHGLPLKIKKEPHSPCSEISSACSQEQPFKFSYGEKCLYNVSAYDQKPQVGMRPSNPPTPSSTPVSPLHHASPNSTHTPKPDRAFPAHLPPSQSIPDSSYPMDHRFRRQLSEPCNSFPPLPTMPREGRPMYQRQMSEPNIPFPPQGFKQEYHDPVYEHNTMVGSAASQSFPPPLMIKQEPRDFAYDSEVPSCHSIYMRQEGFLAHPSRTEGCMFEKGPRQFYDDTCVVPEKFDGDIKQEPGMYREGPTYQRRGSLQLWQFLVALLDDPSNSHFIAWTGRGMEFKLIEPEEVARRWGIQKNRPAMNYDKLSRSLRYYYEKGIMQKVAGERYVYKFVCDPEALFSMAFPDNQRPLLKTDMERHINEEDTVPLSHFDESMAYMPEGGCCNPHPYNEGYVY
# Chain of ETV5 (P41161 whole entry): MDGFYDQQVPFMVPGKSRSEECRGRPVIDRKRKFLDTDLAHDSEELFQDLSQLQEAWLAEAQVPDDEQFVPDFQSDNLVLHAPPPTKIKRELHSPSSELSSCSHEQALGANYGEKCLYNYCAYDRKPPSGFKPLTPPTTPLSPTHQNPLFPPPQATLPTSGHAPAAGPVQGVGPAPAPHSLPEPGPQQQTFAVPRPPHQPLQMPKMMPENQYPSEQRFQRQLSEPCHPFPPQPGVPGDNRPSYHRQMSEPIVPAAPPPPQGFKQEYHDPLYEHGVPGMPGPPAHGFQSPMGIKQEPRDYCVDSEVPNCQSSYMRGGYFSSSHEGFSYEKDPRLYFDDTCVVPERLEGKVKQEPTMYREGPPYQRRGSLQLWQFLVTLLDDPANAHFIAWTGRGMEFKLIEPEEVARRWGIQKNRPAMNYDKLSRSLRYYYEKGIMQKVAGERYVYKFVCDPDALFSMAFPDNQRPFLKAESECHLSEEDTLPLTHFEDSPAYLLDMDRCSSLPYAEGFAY
# Chain of ELF1 (P32519 whole entry): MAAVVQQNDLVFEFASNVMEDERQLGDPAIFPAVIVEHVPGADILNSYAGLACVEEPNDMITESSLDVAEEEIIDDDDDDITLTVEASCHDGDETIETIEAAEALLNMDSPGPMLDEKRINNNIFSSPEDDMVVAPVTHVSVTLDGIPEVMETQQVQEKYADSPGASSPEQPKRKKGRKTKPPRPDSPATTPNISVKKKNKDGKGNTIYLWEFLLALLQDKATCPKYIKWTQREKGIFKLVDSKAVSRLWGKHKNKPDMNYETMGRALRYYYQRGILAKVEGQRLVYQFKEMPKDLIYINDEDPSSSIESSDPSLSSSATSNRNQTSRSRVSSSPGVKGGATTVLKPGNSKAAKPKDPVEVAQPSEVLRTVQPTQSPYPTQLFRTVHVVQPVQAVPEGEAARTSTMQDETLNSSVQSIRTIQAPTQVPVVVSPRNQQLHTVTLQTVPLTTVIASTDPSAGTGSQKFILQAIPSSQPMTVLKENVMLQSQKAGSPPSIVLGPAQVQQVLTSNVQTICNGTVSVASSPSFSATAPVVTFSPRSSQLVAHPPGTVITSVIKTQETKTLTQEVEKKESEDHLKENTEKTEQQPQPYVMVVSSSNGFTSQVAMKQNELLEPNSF
sequence,measurement,setting,value
ACGCCG,binding signal,ELK1,"1.11 fold enrichment (6-mer frequency, TF over GST control)"
same,binding signal,GABPA,"1.11 fold enrichment (6-mer frequency, TF over GST control)"
same,binding signal,ERG,"1.02 fold enrichment (6-mer frequency, TF over GST control)"
same,binding signal,ELF1,"1.13 fold enrichment (6-mer frequency, TF over GST control)"
same,binding signal,EHF,"1.14 fold enrichment (6-mer frequency, TF over GST control)"
same,binding signal,FEV,"1.14 fold enrichment (6-mer frequency, TF over GST control)"
same,binding signal,ETV5,"1.12 fold enrichment (6-mer frequency, TF over GST control)"
same,binding signal,ELF4,"1.07 fold enrichment (6-mer frequency, TF over GST control)"
same,binding signal,ETV2,"1.07 fold enrichment (6-mer frequency, TF over GST control)"
same,binding signal,ELF3,"1.15 fold enrichment (6-mer frequency, TF over GST control)"
same,binding signal,ETV1,"1.11 fold enrichment (6-mer frequency, TF over GST control)"
same,binding signal,ERF,"1.12 fold enrichment (6-mer frequency, TF over GST control)"
same,binding signal,ETV3L,"1.08 fold enrichment (6-mer frequency, TF over GST control)"
same,binding signal,ETS2,"1.01 fold enrichment (6-mer frequency, TF over GST control)"
same,binding signal,SPDEF,"1.04 fold enrichment (6-mer frequency, TF over GST control)"
same,binding signal,ETV7,"1.14 fold enrichment (6-mer frequency, TF over GST control)"
same,binding signal,ETV3,"1.05 fold enrichment (6-mer frequency, TF over GST control)"
same,binding signal,ETV6,"1.14 fold enrichment (6-mer frequency, TF over GST control)"
